Sfp PPTase inh = Sfp phosphopantetheinyl transferase inhibition; Q9F4F7; AID 1490; 310,000 compounds, 3.5% hits; Potency, µM, usual class: inhibitors; Biochemical Sfp PPTase activity, qHTS;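 also: the enzyme is Sfp with the accession as filed and its product quenches rhodamine fluorescence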
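Fluorescence-quenching assay with 15 nM Sfp, 5 uM rhodamine-CoA and 12.5 uM BHQ-2-labelled ybbR peptide in pH 7.6 Hepes/MgCl2 buffer. Enzyme was pre-incubated with compound for 15 min at room temperature. Rate was taken from the 30-min fluorescence change (525/598 nm).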
TDP1 inh = blocks human tyrosyl-DNA phosphodiesterase 1 | 350,000 compounds, 0.28% hits | AID 485290 | Potency, µM (series often up to 130 µM), usual class: inhibitors | Q9NUW8 | recombinant TDP1, AlphaScreen DNA substrate cleavage; also: nearly all actives have a fitted effect of over 40% in size
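Here, a 5' biotin and 3' phosphotyrosine-FITC DNA oligonucleotide reports Tdp1 activity: intact substrate bridges AlphaScreen beads, while cleavage leaves a 3' phosphate and drops signal. All incubations at room temperature.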
HP1b binding inh = HP1-beta chromodomain-methylated histone interaction inhibition; P83916; AlphaScreen HP1-beta / biotin-H3K9me3 peptide binding; Potency, µM (highest dose often 114 µM), most hits filed as inhibitors; 390,000 compounds, 0.56% hits; also: nearly all actives have a fitted effect of over 70% in size
Target sequence (P83916 whole entry, looked up): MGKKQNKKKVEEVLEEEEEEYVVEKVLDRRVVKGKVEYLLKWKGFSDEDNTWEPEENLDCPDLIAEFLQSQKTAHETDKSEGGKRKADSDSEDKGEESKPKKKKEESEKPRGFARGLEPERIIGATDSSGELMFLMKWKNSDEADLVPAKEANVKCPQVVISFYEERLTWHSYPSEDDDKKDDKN
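Compound inhibition of the preformed complex between 50 nM HP1-beta and 50 nM biotinylated H3K9me3 peptide was read by AlphaScreen. Buffer was PBS pH 7.4 with 0.01% Tween-20. Incubations ran 30 min at room temperature, with 10 ug/mL donor/acceptor beads.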
G9a inh = inhibitors of human histone lysine methyltransferase G9a; G9a H3K9 monomethylation, AlphaScreen, 2 h; 350,000 compounds, 8.8% hits; AID 504332; Potency, µM (series often up to 102 µM), hits mostly inhibitors; Q96KQ7; also: nearly all actives have a fitted effect of over 75% in size
Target sequence (Q96KQ7 913-1193 limits assumed): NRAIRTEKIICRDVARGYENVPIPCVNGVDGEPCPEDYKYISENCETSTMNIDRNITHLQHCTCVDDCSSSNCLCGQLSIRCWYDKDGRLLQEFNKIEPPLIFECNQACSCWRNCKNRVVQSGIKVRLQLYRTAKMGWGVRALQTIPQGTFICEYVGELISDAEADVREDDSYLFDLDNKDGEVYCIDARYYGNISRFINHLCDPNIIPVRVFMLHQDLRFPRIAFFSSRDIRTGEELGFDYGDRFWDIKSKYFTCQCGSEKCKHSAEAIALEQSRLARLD
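AlphaScreen detection with an anti-monomethyl H3K9 antibody quantified product after a 2 h room-temperature reaction containing 500 nM biotinylated H3K9 peptide, 20 µM SAM and 20 nM enzyme, which had been preincubated 15 min with compound.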
BAZ2B block = BAZ2B (human) inhibition | 360,000 compounds, 4.4% hits | Potency, µM (titrated, usually from 114 µM), actives largely listed as inhibitors | AlphaScreen BAZ2B-H3K14Ac peptide displacement | AID 504333; also: nearly all actives have a fitted effect of over 60% in size
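AlphaScreen displacement: compounds (up to 110uM) incubated 30 min at room temperature with a preformed 50 nM BAZ2B/50 nM biotinylated H3K14Ac peptide complex in PBS pH 7.4 with Tween-20. Donor and acceptor beads at 10 ug/mL final added, 20 min light-protected before reading.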
JMJD2A Tudor = JMJD2A Tudor domain (human) inhibition | O75164 | AlphaScreen JMJD2A-Tudor / H3K4me3 peptide binding | Potency, µM (doses to about 114 µM), actives largely listed as inhibitors | 390,000 compounds, 4.4% hits | AID 504339; also: nearly all actives have a fitted effect of over 50% in size
A number is an active result; – = inactive; ? = inconclusive; · = not tested or not shown; [ ] = another dose, or the depositor's remark. Sampled rows, rich in hits. Any-hit rate of the full collection: about 12%. Calls follow the shape of the dose curve; as a rule, active = well fitted curve in the direction sought with a large enough effect; inconclusive = small, poorly fitted or top-dose-only effect, or another doubt; inactive = no such curve, though single readings can be large; an effect the other way counts as inactive or inconclusive.

SMILES | Sfp PPTase inh | TDP1 inh | HP1b binding inh | G9a inh | BAZ2B block | JMJD2A Tudor
Cc1ccc(CNC(=O)c2ccc(-c3nc(CS(=O)(=O)c4ccc(C)cc4)c(C)o3)cc2)cc1 | · | – | – | – | – | –
N#CCCn1cc(CNCc2cccnc2)c(-c2ccccc2)n1 | · | – | ? | · | · | 8.91µM
Cc1ccc([N+](=O)[O-])c2c1C(N1CC(C)OC(C)C1)C(C)(C)O2 (stereo not drawn) | – | – | – | – | ? | –
COc1ccc(NCC(=O)N/N=C/c2cc([N+](=O)[O-])ccc2N2CCCC2)cc1 | – | – | ? | 8.9µM | ? | ?
C[C@H]1NC(=O)NC1=O | – | –[21 µM] | · | –[21.5 µM] | · | ·
Cc1ccc(CNC(=O)C(CC(C)C)OC(=O)c2ccco2)cc1 (stereo not drawn) | – | – | – | – | – | –
O=C(COC(=O)c1ccc(NS(=O)(=O)c2cccs2)cc1)NCc1ccco1 | 35µM | · | – | ? | 32µM | –[11.4 µM]
Cc1ccc(Cl)cc1N1CCN(C(=O)c2cc(S(=O)(=O)N3CCC(C)CC3)cn2C)CC1 | · | – | – | – | – | –
Cc1ccc(-c2csc(N(CCO)CCCn3c(C(F)(F)F)nc4cc(C(F)(F)F)ccc43)n2)cc1 | – | · | – | 25µM | ? | –
CCCCNC(=S)NNC(=O)c1cc(-c2cccnc2)nc2ccccc12 | – | – | – | 79µM | – | –
CCOc1ccccc1C(C(=O)NC1CCCC1)N(C(=O)c1csnn1)C1CC1 (stereo not drawn) | – | – | – | – | – | –
O=C(OCc1nnc(-c2ccccc2Br)o1)c1ccco1 | · | – | – | · | · | –
O=C(CCS(=O)(=O)c1ccc(Br)cc1)NCc1ccc(F)cc1 | – | 50µM | – | ? | 40µM | –
CN1CCN(C(=O)CCN2C(=O)/C(=C/c3ccc(F)cc3)SC2=S)CC1 | – | · | – | 71µM | ? | –
CCOC(=O)c1c(NC(=O)c2cc(C)on2)sc(C)c1C | · | – | – | 3.2µM | – | –
CSc1nsc(SC)c1C(=O)Nc1ccc(C)cc1 | – | – | – | 25.1µM | ? | –
COc1cccc(/C=N/Nc2snc(SC)c2C#N)c1 | 56µM | – | – | ? | – | –
CC(=O)c1ccc(NS(=O)(=O)c2ccc3[nH]c4c(c3c2)CCCCCC4)cc1 | · | – | – | – | ? | –
CCCCN(C)C(=O)C1CCN(Cc2cccc(OCc3ccccc3)c2)CC1 | – | – | – | 13µM | ? | 40µM
COc1ccc(/C(C)=N/NC(=O)c2cc(C)[nH]n2)c(OC)c1 | – | – | – | – | – | –
O=C(O)C1CN(CCCP(=O)(O)O)CCN1 (stereo not drawn) | · | – | · | ? | · | ·
CCN(CC)C(=O)Cn1cc(S(=O)(=O)CC(=O)Nc2ccccc2C)c2ccccc21 | · | · | – | · | · | –
Cc1cc(C(=O)N2CCCC(Nc3ccc(F)cc3)C2)n(C)n1 (stereo not drawn) | – | – | – | · | – | –
Cc1cc(C)cc(NC(=O)CCn2ccnc2)c1 | – | – | – | – | – | –
COc1ccccc1Sc1nc(-c2ccccn2)ncc1OC | – | – | – | ? | 22µM | 89µM
SMILES | Sfp PPTase inh | TDP1 inh | HP1b binding inh | G9a inh | BAZ2B block | JMJD2A Tudor
CCOC(=O)c1ncn2c1C(=O)OC2(C)C | ? | – | – | ? | ? | 18µM
COc1ccc(CNCc2cc(C)c(OC)cc2C)c(OC)c1 | – | · | ? | · | 50µM | 20µM
N#C/C(=C\c1cccs1)C(=O)NCc1cccnc1 | – | – | – | – | – | –
CC(=O)c1ccc(NC2c3ncccc3C(=O)N2Cc2ccc(F)cc2)cc1 (stereo not drawn) | – | – | – | · | ? | –
COc1ccc(-n2c(NC(=O)c3ccco3)c(C#N)c3nc4ccccc4nc32)cc1 | 35µM | – | – | – | – | –
CC(C)C[C@@H](CNCC(=O)[C@H](C)NC(=O)c1[nH]cnc1C(=O)N[C@@H](C)CN)NC(=O)c1nc[nH]c1C(=O)N[C@@H](C)C(=O)O | · | · | – | · | · | 50µM
O=[N+]([O-])c1cc(S(=O)(=O)N2CCCC2)ccc1NN=C1CCCCC1 | – | – | – | – | – | –
c1ccc(CNCCC(Cc2ccccc2)c2ccco2)cc1 (stereo not drawn) | – | · | – | ? | – | –

Bioassay records as filed in PubChem BioAssay.
